Test results as given in publication PMC4336329 (PLoS ONE, 2015).
In all, about 310,000 compounds went through this assay and about 14,000 (4.5%) showed an effect of 50% or more. Effects have a minus sign here. Many of the other results were omitted from the sample, so strong results are more common in it than they were.

biological target: human ether-à-go-go-related gene (hERG) potassium channel (human, UniProt Q12809); experiment: primary screen, population patch clamp on CHO cells stably expressing hERG; higher = less effect of the substance
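Further: peak tail current of the secondary pulse compared with the same well before compound.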

Chain of human ether-à-go-go-related gene (hERG) potassium channel (Q12809 whole entry, looked up): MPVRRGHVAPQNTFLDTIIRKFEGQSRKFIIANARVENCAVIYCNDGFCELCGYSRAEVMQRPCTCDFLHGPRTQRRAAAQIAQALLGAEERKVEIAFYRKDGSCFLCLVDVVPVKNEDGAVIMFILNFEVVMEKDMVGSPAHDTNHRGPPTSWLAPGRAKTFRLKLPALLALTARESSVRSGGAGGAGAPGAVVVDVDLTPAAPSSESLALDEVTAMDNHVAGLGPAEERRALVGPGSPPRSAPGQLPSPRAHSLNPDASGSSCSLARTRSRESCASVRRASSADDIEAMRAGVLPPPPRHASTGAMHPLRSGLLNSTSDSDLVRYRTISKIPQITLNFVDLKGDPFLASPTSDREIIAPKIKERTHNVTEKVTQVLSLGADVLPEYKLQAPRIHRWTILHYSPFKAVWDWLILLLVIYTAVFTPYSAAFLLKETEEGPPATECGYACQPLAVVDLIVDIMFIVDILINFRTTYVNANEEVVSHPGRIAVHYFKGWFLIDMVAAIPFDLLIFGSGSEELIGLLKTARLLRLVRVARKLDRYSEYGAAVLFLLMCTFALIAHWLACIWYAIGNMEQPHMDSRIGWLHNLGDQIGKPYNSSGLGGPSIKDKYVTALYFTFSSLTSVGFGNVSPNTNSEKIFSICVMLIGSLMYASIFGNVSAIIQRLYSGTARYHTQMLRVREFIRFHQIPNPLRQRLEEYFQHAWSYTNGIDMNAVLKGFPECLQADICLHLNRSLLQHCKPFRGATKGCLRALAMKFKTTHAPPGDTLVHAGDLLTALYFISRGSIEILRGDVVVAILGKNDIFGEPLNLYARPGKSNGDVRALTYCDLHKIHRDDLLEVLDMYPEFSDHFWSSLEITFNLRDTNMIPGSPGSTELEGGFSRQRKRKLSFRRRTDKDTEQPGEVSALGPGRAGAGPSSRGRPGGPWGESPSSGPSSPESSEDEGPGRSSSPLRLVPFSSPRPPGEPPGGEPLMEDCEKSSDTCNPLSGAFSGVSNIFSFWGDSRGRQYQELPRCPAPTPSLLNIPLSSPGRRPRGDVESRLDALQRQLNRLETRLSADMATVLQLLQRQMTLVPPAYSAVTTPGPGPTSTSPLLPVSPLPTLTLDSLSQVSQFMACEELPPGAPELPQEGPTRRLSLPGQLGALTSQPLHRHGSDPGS

SMILES | hERG current change (%, negative = inhibition) at 10uM [%]
c1cc2c(cc1C1CCCCC1)c1c3n2CCN=C3CCC1 | -33.9
COc1ccc(C(=O)N2CCC(C(=O)Nc3cccc(C)c3)CC2)cc1OC | -38.9
COc1ccc(C(=O)C2CCCN(C(=O)c3cc(C)on3)C2)cc1F (stereo not drawn) | -6.98
Cc1ccc(-c2ccc(/C=N/NC(=O)CN3CCCC3)o2)cc1Cl | -90.2
COc1ccc(N(CC(=O)NC2CCCC2)S(=O)(=O)c2c(C)[nH]c(=O)[nH]c2=O)cc1 | 10.2
Cc1c(C(=O)N(Cc2ccccc2)Cc2cccs2)cnn1-c1ccc(Cl)cc1 | -3.32
O=C1C(=O)N(CCc2c[nH]c3ccccc23)C(c2cccnc2)/C1=C(/O)c1ccccc1 (stereo not drawn) | 2.24
Cc1cccc(C2NC(c3cccc(C)c3)C(C)C(=O)C2C)c1 (stereo not drawn) | 8.92
COC(=O)NNC(=O)c1ccc(Cl)cc1Cl | 19.8
CC1(C)Cc2c(c(N3CCOCC3)nc3sc(-c4ccc(C(=O)O)o4)c(N)c23)CO1 | -15.2
COc1ccc(/C=C(\NC(=O)c2ccccc2)C(=O)NCc2cccnc2)cc1 | -70.5
O=C(Cn1nnc(-c2ccccc2NC(=O)c2ccco2)n1)Nc1ccccc1 | 16.1
COc1ccc(CNC(=O)C[C@H]2C(=O)N(C3CCCCC3)C[C@@H]2Cc2ccccc2)cc1 | -5.71
O=C(NC(=S)N1CCN(c2ccc([N+](=O)[O-])cc2)CC1)c1ccco1 | -61.2
COc1ccc(C(=O)NCc2nnc(SCC(=O)NO)n2Cc2ccccc2)cc1 | -5.01
C=CCc1ccc(OCCn2nnc3ccccc32)c(OC)c1 | -12.8
COc1ccc(-c2ocnc2C(=O)NCc2nn(-c3ccccc3)nc2C)cc1 | 5.05
O=C(CSc1nnc(NC(=O)c2ccc(F)cc2F)s1)NC1CCCC1 | 17.7
COc1cc(C)ccc1OCCOCCOc1ccccc1[N+](=O)[O-] | -29.5
CCn1c(SCC(=O)NC2CCCCC2)nnc1-c1cc2cccc(OC)c2o1 | -26
CC(NC(=O)C(=O)N1CCOCC1)C(c1cccs1)N1CCN(c2ccc(F)cc2)CC1 (stereo not drawn) | -0.955
COc1ccccc1N1CCN(C(=O)CCN2C(=O)c3cccc4cccc(c34)C2=O)CC1 | 15.5
CCCc1nc(-c2ccc(-c3ccc(F)cc3)cc2)no1 | 7.85
CCOCCCN(C)C1CCN(C(=O)c2oc3ccccc3c2NC(=O)c2ccc([N+](=O)[O-])cc2)CC1 | -75.9

SMILES | hERG current change (%, negative = inhibition) at 10uM [%]
CCc1cc2c(cc3c(=O)n(CC(=O)NCCCN(CC)CC)nc(CC)n32)s1 | -34.9
O=C(NCc1ccc(Cl)cc1)C1CCCN(c2ncnc3c2nc2n3CCCCC2)C1 (stereo not drawn) | -55.4
O=[N+]([O-])c1ccc(Oc2ccc(-c3cnc4ccccc4n3)cc2[N+](=O)[O-])cc1 | 6.13
CC1(C)c2cc(O)ccc2OC1N1CCOCC1 (stereo not drawn) | 13.6
CCOC(=O)c1cnc(SC)nc1Oc1cccc(NS(=O)(=O)c2ccc(C)cc2)c1 | -6.83
O=C(NC1CONC1=O)OCC(Cl)(Cl)Cl (stereo not drawn) | 8.91
C=CCN1C2CCCC1CC(NC(=O)Nc1cccc(C(C)=O)c1)C2 (stereo not drawn) | 5.52
Cc1nccn1CC(O)COc1ccc([N+](=O)[O-])cc1 (stereo not drawn) | -66.2
CC(C)(Oc1ccc(Cl)cc1)C(=O)NCC(c1cccs1)N1CCOCC1 (stereo not drawn) | -5.84
CC(C)C[C@H]1CN=C(Nc2ccccc2)N1CC1CCCC1 | -24
O=C(CN(C(=O)c1csnn1)c1ccc(F)c(Cl)c1)NCc1ccc(F)cc1 | 7.3
CCOc1ccc(OCCC(=O)N(CC)CC(=O)Nc2c(F)cccc2F)cc1 | -60.2
Cc1ccc(C)c(N2CCN(C(=O)c3ccc(CS(=O)Cc4ccc(Cl)cc4)o3)CC2)c1 (stereo not drawn) | -26.9
N#Cc1cccc(S(=O)(=O)Nc2c(NC3CCCCC3)c3ccccc3oc2=O)c1 | -53.9
O=C(CCn1c(=O)oc2ccccc21)Nc1cccc(Cl)c1 | -2.8
Cn1cc(C(=O)c2cccc(Cl)c2Cl)cc1C(=O)O | 10.2
O=C(Nc1nccs1)c1cc(Cl)ccc1[N+](=O)[O-] | -9.55
CN1CCN(C(=O)C2=C[C@@H](c3coc4ccccc4c3=O)C[C@@H](OCc3ccc(CO)cc3)O2)CC1 | -22.5
O=c1c(-c2ccnn2-c2ccc(F)cc2)cnc2n1CCS2 | 19.9
CC(=O)n1cc([C@@H]2C=C(C(=O)N3CCN(C)CC3)O[C@H](OCc3ccc(CO)cc3)C2)c2ccccc21 | -41.7
C/C(=C\c1ccccc1F)C1Nc2cccc3cccc(c23)N1 | 13.1
COc1cc(C(=S)N2CCOCC2)ccc1OS(=O)(=O)c1ccccc1[N+](=O)[O-] | -1.24
Cc1cc(SCC(=O)NN)c2cc(Br)ccc2n1 | -1.57
O=C(O)c1ccccc1N/N=C/c1cc(Br)cc(Br)c1O | 11.6

SMILES | hERG current change (%, negative = inhibition) at 10uM [%]
Cc1cc(C(=O)NC2CCCc3c2cnn3-c2ccc(C)c(C)c2)no1 (stereo not drawn) | -42.9
CC1=NN(C(=O)Cc2ccc([N+](=O)[O-])cc2)C(O)(C(F)(F)C(F)(F)F)C1 (stereo not drawn) | -12.4
Cc1ccc(CNC(=O)C2CCC(=O)N(CCc3cccc(F)c3)C2)cc1 (stereo not drawn) | -38
CC(Cc1ccc(Cl)cc1)N1CCC(n2nccc2NC(=O)C2CCCC2)CC1 (stereo not drawn) | -76.3
CC1CCCN(CCCNC(=O)CN2C(=O)COc3ccccc32)C1 (stereo not drawn) | -4.59
O=C(NCc1ccccc1)C1CCCN(c2ncnc3c2nc2n3CCCCC2)C1 (stereo not drawn) | -69.1
CCN1CCN(C(=S)Nc2ccc([N+](=O)[O-])cc2)CC1 | -26.6
CC(C)CCC1(CCNC(=O)c2cccs2)CCOC(C)(C)C1 (stereo not drawn) | -8.99
Cc1ccc(-n2nc(C)c3c2OC(N)=C(C#N)C3c2ccncc2)cc1 (stereo not drawn) | 7.07
O=c1c2ccccc2oc2ccc(NCCCn3ccnc3)cc12 | 9.83
O=C(CCC(=O)c1cccs1)Nc1ccccc1F | 3.01
Fc1ccc(COc2ccccc2-c2ccnc3ncnn23)cc1 | -6.51
Cc1c(Cl)cccc1NC(=S)N(CCCN1CCOCC1)Cc1cccs1 | -26.5
c1ccc(-c2nc(NCC3CCCO3)c3ccccc3n2)nc1 (stereo not drawn) | -23.3
Cc1cc(C)cc(OCC(=O)Nc2ccc(N3CCN(C(=O)c4ccco4)CC3)cc2)c1 | -45.8
O=C(CSc1ncnc2c1cnn2-c1cccc(Cl)c1)NCC1CCCO1 (stereo not drawn) | 7.88
O=C(/C=C/c1cccc([N+](=O)[O-])c1)N1CCN(Cc2ccccc2)CC1 | -47.5
Cc1ccc(OCC(=O)Nc2nnc(S(=O)(=O)N3CCC(C)CC3)s2)cc1 | 19.2
C[C@@H]1O[C@@H](Oc2c(-c3cc(O)c(O)c(O)c3)oc3cc(O)cc(O)c3c2=O)[C@H](O)[C@H](O)[C@H]1O | 4
CCC1(C)NC(=O)N(CC(=O)N2CCC(Cc3ccccc3)CC2)C1=O (stereo not drawn) | 3.65
O=C(OCc1cc(-c2ccccc2)no1)c1ccc2ccccc2n1 | 12.2
Cc1ccc2nc(N3CCN(C)CC3)c(C=O)c(=O)n2c1 | 5.3
Cn1c(=O)n(CC(=O)N2CCOCC2)c2ccccc21 | 3.76
COc1ccc(OC)c(NC(=O)CCCCCn2nnc3ccccc3c2=O)c1 | -2.09

SMILES | hERG current change (%, negative = inhibition) at 10uM [%]
COc1cc(NC(=O)c2cc3ccccc3cc2OC)ccc1NC(=O)c1cccs1 | 9.15
COC(=O)CCCC(=O)N(C)CC1CCCN(CCc2ccccc2C)C1 (stereo not drawn) | -53.6
Cc1ccc2cc(CN(CCc3ccccc3)C(=S)NCCCN(C)C)c(=O)[nH]c2c1 | -72
Fc1ccccc1N1CC(c2ccccc2)C(c2cccs2)=N1 (stereo not drawn) | 9.56
CCOC(=O)C1(Cc2cccc(OC)c2)CCN(Cc2cccc(OC)c2O)CC1 | -66
CN1CCC(=O)N([C@H](CSc2ccc(Br)cc2)Cc2ccccc2)CC1 | -64.8
O=C(CC1N=C2c3ccccc3N=C(SCc3ccc(F)cc3)N2C1=O)NCc1ccco1 (stereo not drawn) | -73.9
CCc1cc2c(CN3CCN(Cc4ccccc4)CC3)cc(=O)oc2cc1O | -35.5
CC1(C)Cc2cccc(OCC(=O)N3CCN(c4ccccc4)CC3)c2O1 | -45.6
COC(=O)c1scc(C)c1NC(=O)CC1NCCNC1=O (stereo not drawn) | 11.9
Cc1cc(NC(=O)C(=O)NCCN2CCN(C(=O)c3cccs3)CC2)ccc1Br | -63.7
CCOC(=O)C1(Cc2cccc(OC)c2)CCN(Cc2cc(OC)ccc2OC)CC1 | -67.2
CCOC(=O)C1(CCOc2ccccc2)CCN(C2Cc3ccccc3C2)CC1 | -53.4
C=CCOC(=O)C(=O)/C=C/c1c(C)n(C)n(-c2ccccc2)c1=O | 27.2
CCCCn1c(=O)c(F)cn(Cc2ccc(OC)c([N+](=O)[O-])c2)c1=O | -25.2
CN1/C(=C\C(=S)NC(=O)c2ccccc2Cl)C(C)(C)c2ccccc21 | 23.6
O=C(Nc1ccc(N2CCOCC2)cc1)c1cccc(S(=O)(=O)N2CCC(Cc3ccccc3)CC2)c1 | 2.84
Cc1cccc(Nc2nc(N)c([N+](=O)[O-])c(N3CCN(C)CC3)n2)c1 | -48
Cn1c(=O)cc(OCC(=O)N2CCN(C3CCCCC3)CC2)c2ccccc21 | -18.6
CCN(CC)CCSc1nc2ccccc2n1Cc1ccccc1.Cl | -74.1
COc1cc(C)ccc1OCCOCCOc1ccc([N+](=O)[O-])cc1 | -54.8
COc1ccc(NC(=O)CSc2nccn2Cc2ccco2)cc1OC | 11.3
COC(=O)C1CCN(C(=O)Cc2ccc(OC)c(OC)c2)CC1 | 0.292
CC(=O)c1c(N2CCCC2)nc(=S)n(-c2ccccc2)c1C | -0.251
